Laboratory results taken from the supplement of paper PMC10849652.
Targets with a hit are over-represented here; the source holds about 7,900 in all. About 0.6% of all pairs of compound and target were hits. A number with no mark means an inactive call.

Key:
Test in all cases: log2 fold change, soluble protein after heating vs DMSO (PISA); higher = thermal stabilisation; K562 cells, 10 uM, 30 min; active = over 0.2 and 3.5 SD of the protein, either way, in both replicates (recomputed)
[1] = compound: Cc1ccc(NC(=O)c2ccc(CN3CC[C@H](N(C)C)C3)c(C(F)(F)F)c2)cc1Nc1nccc(-c2cncnc2)n1 [bafetinib]
Method in brief: (§1)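 K562 cells at 2×10^6 cells/mL were treated for 30 min with 10 μM compound, and aliquots were heated for 3 min over 48°C-58°C before pooling. Extraction used PBS with 0.5% NP-40 at 4°C, and soluble protein was the supernatant after 21,000xg for 90 min, measured by TMTpro 16plex LC-MS/MS with channel sums equalised. Thermal stability values, relative to control samples and from duplicates, are log2 fold changes.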

[2] = compound: Cc1cccc(CC(=O)N2CCc3c2ccc(-c2cn(C)c4ncnc(N)c24)c3F)n1
Method in brief: as §1

[3] = compound: Cc1cn(-c2cc(NC(=O)c3ccc(C)c(Nc4nccc(-c5cccnc5)n4)c3)cc(C(F)(F)F)c2)cn1 [nilotinib]
Method in brief: as §1

[4] = compound: Cc1nc(Nc2n[nH]c3c2CN(C(=O)N[C@H](CN(C)C)c2ccccc2)C3(C)C)c2sccc2n1
Method in brief: as §1

[5] = compound: Cc1nc(Nc2ncc(C(=O)Nc3c(C)cccc3Cl)s2)cc(N2CCN(CCO)CC2)n1 [dasatinib]
Method in brief: as §1

[6] = compound: Cc1ncc(-c2ccnc(Nc3ccc(S(C)(=O)=O)cc3)n2)n1C(C)C
Method in brief: as §1

[7] = compound: Cn1cc(-c2ccc3c(c2)CCN3C(=O)Cc2cccc(C(F)(F)F)c2)c2c(N)ncnc21
Method in brief: as §1

[8] = compound: Cn1cc(-c2ccc3nnc(C(F)(F)c4ccc5ncccc5c4)n3n2)cn1
Method in brief: as §1

[9] = compound: Cn1cncc1[C@@](N)(c1ccc(Cl)cc1)c1ccc2c(c1)c(-c1cccc(Cl)c1)cc(=O)n2C [tipifarnib]
Method in brief: as §1

[10] = compound: FC(F)(F)c1ccc(/C=C/c2nc(COc3ccc(CCCCn4ccnn4)cc3)co2)cc1 [mubritinib]
Method in brief: as §1

Sequence of UniProt P54709 (P54709 whole entry, looked up): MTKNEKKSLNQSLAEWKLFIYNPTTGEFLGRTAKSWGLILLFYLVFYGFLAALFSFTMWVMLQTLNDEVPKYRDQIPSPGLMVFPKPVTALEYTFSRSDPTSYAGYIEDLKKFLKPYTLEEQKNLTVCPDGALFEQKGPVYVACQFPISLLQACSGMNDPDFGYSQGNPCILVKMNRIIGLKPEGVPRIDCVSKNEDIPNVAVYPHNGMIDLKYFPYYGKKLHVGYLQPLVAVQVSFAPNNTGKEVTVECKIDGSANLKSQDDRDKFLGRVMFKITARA
Sequence of UniProt Q9UKV3 (Q9UKV3 whole entry, looked up): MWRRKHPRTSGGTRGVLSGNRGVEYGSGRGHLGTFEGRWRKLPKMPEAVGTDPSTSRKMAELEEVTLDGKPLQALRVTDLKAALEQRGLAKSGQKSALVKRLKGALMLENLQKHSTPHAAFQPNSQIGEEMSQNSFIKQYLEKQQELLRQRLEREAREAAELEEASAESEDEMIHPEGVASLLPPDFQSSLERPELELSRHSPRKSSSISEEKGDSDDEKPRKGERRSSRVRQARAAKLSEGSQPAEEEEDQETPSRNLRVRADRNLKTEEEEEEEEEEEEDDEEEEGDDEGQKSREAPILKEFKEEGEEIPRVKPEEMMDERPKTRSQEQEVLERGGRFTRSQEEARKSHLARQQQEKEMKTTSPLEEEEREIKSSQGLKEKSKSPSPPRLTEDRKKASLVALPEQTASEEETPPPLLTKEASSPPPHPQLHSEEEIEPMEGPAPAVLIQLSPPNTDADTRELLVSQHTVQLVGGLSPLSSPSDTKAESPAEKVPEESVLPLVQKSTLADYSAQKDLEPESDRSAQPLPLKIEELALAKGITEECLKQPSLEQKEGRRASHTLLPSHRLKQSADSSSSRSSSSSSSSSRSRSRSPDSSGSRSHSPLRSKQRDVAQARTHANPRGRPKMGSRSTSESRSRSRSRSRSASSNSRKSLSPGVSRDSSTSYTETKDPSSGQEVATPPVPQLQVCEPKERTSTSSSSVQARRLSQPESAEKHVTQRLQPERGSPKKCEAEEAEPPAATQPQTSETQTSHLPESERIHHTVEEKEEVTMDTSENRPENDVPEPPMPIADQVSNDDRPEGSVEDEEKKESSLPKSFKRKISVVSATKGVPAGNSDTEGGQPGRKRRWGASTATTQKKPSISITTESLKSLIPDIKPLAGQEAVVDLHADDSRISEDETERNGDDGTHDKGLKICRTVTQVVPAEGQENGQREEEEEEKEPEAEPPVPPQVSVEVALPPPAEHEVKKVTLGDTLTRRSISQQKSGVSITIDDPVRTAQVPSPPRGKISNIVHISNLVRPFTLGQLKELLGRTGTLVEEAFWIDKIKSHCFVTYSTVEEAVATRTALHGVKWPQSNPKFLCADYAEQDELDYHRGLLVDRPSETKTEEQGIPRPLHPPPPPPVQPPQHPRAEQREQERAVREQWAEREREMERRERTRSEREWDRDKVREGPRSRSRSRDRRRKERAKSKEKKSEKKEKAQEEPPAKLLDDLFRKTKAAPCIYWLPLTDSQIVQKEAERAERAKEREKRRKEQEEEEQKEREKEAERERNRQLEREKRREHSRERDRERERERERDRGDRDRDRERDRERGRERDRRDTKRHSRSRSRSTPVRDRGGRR
Sequence of UniProt Q8N2F6 (Q8N2F6 whole entry, looked up): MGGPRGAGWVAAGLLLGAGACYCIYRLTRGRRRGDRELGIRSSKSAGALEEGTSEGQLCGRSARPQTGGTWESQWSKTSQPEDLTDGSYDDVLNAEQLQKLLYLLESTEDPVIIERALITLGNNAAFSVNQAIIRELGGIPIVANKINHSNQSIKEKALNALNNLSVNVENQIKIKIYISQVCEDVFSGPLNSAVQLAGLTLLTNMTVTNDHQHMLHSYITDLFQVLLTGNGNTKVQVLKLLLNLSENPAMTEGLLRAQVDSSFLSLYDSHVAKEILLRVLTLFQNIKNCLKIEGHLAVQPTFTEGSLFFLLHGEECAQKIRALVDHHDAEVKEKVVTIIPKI
Sequence of UniProt Q9ULX6 (Q9ULX6 whole entry, looked up): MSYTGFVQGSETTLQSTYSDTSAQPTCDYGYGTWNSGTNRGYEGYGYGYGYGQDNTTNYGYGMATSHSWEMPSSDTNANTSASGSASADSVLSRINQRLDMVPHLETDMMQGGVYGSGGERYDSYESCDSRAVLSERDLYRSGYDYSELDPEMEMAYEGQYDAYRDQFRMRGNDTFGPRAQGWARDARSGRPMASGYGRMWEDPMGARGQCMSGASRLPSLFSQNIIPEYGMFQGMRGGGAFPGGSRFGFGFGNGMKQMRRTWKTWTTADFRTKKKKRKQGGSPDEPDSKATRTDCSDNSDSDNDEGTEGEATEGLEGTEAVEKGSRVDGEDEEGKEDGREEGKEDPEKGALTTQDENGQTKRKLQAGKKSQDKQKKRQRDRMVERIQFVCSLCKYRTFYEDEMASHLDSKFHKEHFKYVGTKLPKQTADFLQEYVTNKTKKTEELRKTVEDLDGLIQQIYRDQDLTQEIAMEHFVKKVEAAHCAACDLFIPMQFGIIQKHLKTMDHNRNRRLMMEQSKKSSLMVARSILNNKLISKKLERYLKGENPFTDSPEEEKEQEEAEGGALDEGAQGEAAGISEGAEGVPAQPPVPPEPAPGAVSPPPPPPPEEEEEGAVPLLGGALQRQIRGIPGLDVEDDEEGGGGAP
Sequence of UniProt Q8N6T3 (Q8N6T3 whole entry, looked up): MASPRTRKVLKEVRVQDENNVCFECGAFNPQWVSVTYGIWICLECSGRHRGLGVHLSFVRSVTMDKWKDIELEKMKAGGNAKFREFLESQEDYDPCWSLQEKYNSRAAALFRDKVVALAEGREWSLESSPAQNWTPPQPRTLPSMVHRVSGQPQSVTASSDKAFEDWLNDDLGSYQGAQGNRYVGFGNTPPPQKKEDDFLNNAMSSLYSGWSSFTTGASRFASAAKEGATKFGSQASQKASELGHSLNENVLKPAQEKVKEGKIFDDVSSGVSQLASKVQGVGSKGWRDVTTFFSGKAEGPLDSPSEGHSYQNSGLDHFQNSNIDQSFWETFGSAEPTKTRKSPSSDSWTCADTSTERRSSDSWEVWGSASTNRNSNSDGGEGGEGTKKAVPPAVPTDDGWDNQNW
Sequence of UniProt Q9NX46 (Q9NX46 whole entry, looked up): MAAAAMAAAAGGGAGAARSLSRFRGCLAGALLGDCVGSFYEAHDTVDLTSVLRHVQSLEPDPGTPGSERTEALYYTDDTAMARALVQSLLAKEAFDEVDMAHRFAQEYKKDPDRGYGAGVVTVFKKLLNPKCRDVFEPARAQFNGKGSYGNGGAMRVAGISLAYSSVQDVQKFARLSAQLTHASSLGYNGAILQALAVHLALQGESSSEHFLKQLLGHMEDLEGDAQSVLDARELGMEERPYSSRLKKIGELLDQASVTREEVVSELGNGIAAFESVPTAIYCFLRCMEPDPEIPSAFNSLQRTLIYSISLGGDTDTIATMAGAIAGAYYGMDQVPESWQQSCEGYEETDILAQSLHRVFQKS
Sequence of UniProt Q06481 (Q06481 whole entry, looked up): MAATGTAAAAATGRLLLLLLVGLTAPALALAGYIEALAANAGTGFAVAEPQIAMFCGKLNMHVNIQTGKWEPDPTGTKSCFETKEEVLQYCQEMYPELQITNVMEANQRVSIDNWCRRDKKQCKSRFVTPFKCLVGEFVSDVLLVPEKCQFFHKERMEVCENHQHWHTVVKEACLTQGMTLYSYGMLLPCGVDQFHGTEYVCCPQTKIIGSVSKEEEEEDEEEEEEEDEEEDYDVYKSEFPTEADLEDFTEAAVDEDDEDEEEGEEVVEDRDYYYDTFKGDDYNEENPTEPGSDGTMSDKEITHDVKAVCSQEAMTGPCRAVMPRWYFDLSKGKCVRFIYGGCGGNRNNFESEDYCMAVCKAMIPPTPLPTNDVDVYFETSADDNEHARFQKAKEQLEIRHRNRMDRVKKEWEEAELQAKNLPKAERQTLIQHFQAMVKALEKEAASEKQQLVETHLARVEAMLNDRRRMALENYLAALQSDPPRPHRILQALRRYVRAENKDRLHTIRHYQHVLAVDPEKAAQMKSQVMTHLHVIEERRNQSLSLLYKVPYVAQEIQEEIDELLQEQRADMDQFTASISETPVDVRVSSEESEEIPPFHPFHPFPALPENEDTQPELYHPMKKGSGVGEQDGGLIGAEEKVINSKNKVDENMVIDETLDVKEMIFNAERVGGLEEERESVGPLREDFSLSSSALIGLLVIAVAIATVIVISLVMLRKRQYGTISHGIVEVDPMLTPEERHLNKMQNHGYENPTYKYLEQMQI
Sequence of UniProt P30043 (P30043 whole entry, looked up): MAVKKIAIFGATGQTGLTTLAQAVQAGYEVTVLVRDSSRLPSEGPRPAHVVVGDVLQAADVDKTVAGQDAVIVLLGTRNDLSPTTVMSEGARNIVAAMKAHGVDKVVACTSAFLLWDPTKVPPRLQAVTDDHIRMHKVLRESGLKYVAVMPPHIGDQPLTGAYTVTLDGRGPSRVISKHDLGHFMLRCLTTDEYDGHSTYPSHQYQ
Sequence of UniProt Q9P287 (Q9P287 whole entry, looked up): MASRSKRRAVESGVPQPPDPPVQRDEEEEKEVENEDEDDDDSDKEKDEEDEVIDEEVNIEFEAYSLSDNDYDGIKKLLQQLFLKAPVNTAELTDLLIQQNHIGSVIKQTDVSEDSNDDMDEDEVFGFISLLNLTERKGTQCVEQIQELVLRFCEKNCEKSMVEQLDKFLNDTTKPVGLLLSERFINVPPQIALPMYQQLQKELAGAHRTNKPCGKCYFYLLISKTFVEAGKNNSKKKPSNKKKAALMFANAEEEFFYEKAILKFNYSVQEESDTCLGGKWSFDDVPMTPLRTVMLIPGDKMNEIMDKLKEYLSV
Sequence of UniProt Q8N6D5 (Q8N6D5 whole entry, looked up): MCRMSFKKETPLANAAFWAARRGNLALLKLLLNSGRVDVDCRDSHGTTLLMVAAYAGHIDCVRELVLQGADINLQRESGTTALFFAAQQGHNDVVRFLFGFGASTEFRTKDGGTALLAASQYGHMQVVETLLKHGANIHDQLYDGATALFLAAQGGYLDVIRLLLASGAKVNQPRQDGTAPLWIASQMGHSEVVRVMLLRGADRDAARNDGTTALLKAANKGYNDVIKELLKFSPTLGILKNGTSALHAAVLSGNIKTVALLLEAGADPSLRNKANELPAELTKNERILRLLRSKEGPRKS

Row | Target | log2 fold change [1] | log2 fold change [2] | log2 fold change [3] | log2 fold change [4] | log2 fold change [5] | log2 fold change [6] | log2 fold change [7] | log2 fold change [8] | log2 fold change [9] | log2 fold change [10]
1 | BST2 (UniProt Q10589) | 0.061 | -0.009 | 0.048 | -0.059 | -0.016 | -0.096 | -0.052 | 0.029 | 0.036 | -0.015
2 | ALG3 (UniProt Q92685) | -0.047 | 0.075 | 0.002 | 0.021 | 0.031 | 0.017 | -0.065 | 0.013 | -0.062 | 0.006
3 | ARGLU1 (UniProt Q9NWB6) | 0.165 | -0.058 | 0.184 | -1.13 (active) | 0.146 | -0.027 | -0.046 | -0.031 | 0.043 | -0.057
4 | BLVRB (UniProt P30043) | 0.014 | 0.05 | 0.021 | -0.109 | -0.064 | 0.029 | 0.032 | 0.074 | -0.021 | -0.097
5 | BCL9L (UniProt Q86UU0) | 0.043 | 0 | -0.046 | -0.064 | 0.018 | 0.053 | -0.013 | -0.031 | 0.014 | 0.026
6 | BCCIP isoform 2 (UniProt Q9P287) | 0.014 | 0.021 | -0.046 | -0.029 | -0.071 | 0.017 | -0.064 | -0.007 | -0.015 | -0.023
7 | ACSL3 (UniProt O95573) | -0.066 | 0.042 | -0.086 | -0.048 | -0.06 | 0.011 | 0.029 | 0.075 | -0.042 | 0
8 | ARFGAP1 (UniProt Q8N6T3) | -0.041 | -0.009 | -0.015 | -0.193 | -0.097 | -0.004 | -0.003 | 0.008 | -0.036 | -0.022
9 | ANKRD29 (UniProt Q8N6D5) | 0.063 | -0.027 | -0.09 | -0.057 | -0.002 | 0.053 | 0.22 | 0.133 | -0.223 | 0.083
10 | AGO1 (UniProt Q9UL18) | -0.036 | -0.085 | 0.185 | 0.34 | -0.019 | -0.164 | -0.073 | -0.133 | 0.057 | -0.066
11 | BRIP1 (UniProt Q9BX63) | -0.135 | -0.011 | -0.069 | 0.036 | -0.09 | -0.071 | 0.02 | -0.197 | -0.101 | –
12 | BCCIP (UniProt Q9P287) | 0.048 | 0 | -0.019 | -0.022 | -0.161 | 0.03 | -0.009 | -0.006 | 0.006 | 0.001
13 | ADAM15 (UniProt Q13444) | 0.067 | 0.003 | -0.11 | -0.043 | -0.009 | 0.079 | -0.355 (active) | 0.018 | -0.053 | –
14 | ATP13A3 (UniProt Q9H7F0) | -0.067 | 0.116 | -0.015 | -0.06 | 0.008 | 0.024 | -0.099 | 0.002 | 0.098 | -0.049
15 | AKT1 (UniProt P31749) | 0.041 | 0.004 | 0.033 | -0.275 | -0.416 | -0.158 | 0.048 | 0 | -0.136 | 0.033
16 | AP2M1 (UniProt Q96CW1) | 0.042 | -0.012 | 0.012 | 0.031 | 0.048 | -0.02 | -0.013 | -0.004 | 0.02 | -0.035
17 | ARMC10 (UniProt Q8N2F6) | 0.046 | 0.015 | -0.063 | -0.034 | -0.125 | -0.012 | -0.052 | -0.115 | 0.001 | -0.096
18 | B4GALT1 (UniProt P15291) | -0.062 | 0.009 | 0.066 | -0.025 | -0.083 | 0.021 | -0.005 | 0.04 | 0.153 | 0.029
19 | APLP2 (UniProt Q06481) | 0.054 | -0.063 | 0.156 | -0.144 | 0.118 | 0.052 | -0.007 | -0.164 | -0.01 | -0.011
20 | ACIN1 (UniProt Q9UKV3) | 0.022 | -0.037 | 0.086 | -0.444 (active) | 0.016 | -0.065 | 0.117 | -0.027 | 0.026 | 0.049
21 | AKAP8L (UniProt Q9ULX6) | -0.078 | -0.039 | 0.044 | -0.02 | -0.161 | -0.052 | -0.036 | -0.14 | 0.039 | 0.003
22 | ATP1B3 (UniProt P54709) | 0 | -0.039 | 0.06 | -0.003 | 0.027 | 0.021 | 0 | -0.02 | 0.065 | 0.043
23 | ADPRHL2 (UniProt Q9NX46) | 0.201 | 0.029 | 0.013 | 0.164 | -0.034 | 0.124 | 0.082 | 0.052 | -0.159 | 0.349 (active)
24 | ARHGAP1 (UniProt Q07960) | 0.001 | 0.016 | -0.019 | -0.056 | -0.101 | 0.007 | -0.025 | -0.008 | -0.069 | 0.01
25 | BZW1 isoform 3 (UniProt Q7L1Q6) | 0.002 | 0.167 | -0.124 | -0.138 | -0.283 | 0.03 | 0.017 | 0.011 | -0.364 | 0.089
26 | ATG4B isoform 2 (UniProt Q9Y4P1) | 0.004 | 0.073 | -0.061 | -0.035 | -0.242 | -0.041 | 0.022 | 0.13 | -0.402 | 0.073
27 | ADD2 (UniProt P35612) | 0.012 | 0.011 | 0.022 | -0.026 | -0.033 | -0.048 | 0.029 | 0.001 | 0.035 | 0.011
